# Source: PubChem
# An excerpt weighted towards active compounds, which were near 19% of everything screened.
# DT40 TDP1 CPT: growth inhibition of DT40 Tdp1-/-;hTDP1 cells with camptothecin (screen for TDP1 inhibitors); chicken DT40 Tdp1-/-;hTDP1 cells + 20 nM CPT, ATP luminescence, 48 h; Potency, µM (doses to about 46.2 µM), for the others: top-dose activity change, negative = growth inhibition, usual class: inhibitors; 420,000 compounds, 12% hits; AID 686979; note: potency is the fitted concentration of half-maximal effect; nearly all actives have a fitted effect of over 55% in size
#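 Chicken DT40 Tdp1-/- cells stably complemented with human TDP1 were seeded at 400 cells/well in medium containing 20 nM camptothecin, exposed to pin-transferred compounds, and grown at 37 °C for at least 48 hr. Viability was read as ATP luminescence.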
# HT1080 IDH1KD tx: HT-1080 IDH1 knockdown cell toxicity (counter line); AID 686971; Potency, µM (highest dose often 46.1 µM), without a hit: at the highest dose activity, negative = toxicity, most hits filed as cytotoxic; 360,000 compounds, 2% hits; HT-1080 IDH1 knockdown viability, ATP luminescence, 48 h;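 note: potency is the fitted concentration of half-maximal effect; 0% = DMSO wells and -100% = cell-free medium wells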
#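 Luminescent ATP read-out (CellTiter-Glo, 10 min at room temperature) after 48 h compound exposure at 37 °C gave viability of IDH1-knockdown HT-1080 cells. Activity was normalised to DMSO and cell-free wells, then fitted as concentration-response curves.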
# HT1080-NT tox: kills 2HG-producing HT-1080-NT fibrosarcoma cells. HT-1080-NT fibrosarcoma viability, CellTiter-Glo ATP luminescence, 48 h. Potency, µM (highest dose often 46.1 µM), for the others: at the top dose activity, negative = less viability, most hits filed as cytotoxic. 360,000 compounds, 1.6% hits. AID 686970;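 note: NT is the 2HG producing partner of a matched IDH1 knockdown line; potency is the fitted concentration of half-maximal effect; 0% = DMSO-treated cells and -100% = media-only wells without cells; nearly all actives have a fitted effect of over 55% in size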
#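 Fibrosarcoma NT cells, 750 per well in 5% FBS RPMI, were exposed to compound for 48 hours. Viability: CellTiter-Glo luminescence.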
# DT40 TDP1 no CPT: qHTS for Inhibitors of human tyrosyl-DNA phosphodiesterase 1 (TDP1): qHTS in cells in absence of CPT | Potency, µM (titrated, usually from 46.2 µM), inactives show at the top dose activity change, negative = growth inhibition, actives largely listed as inhibitors | 420,000 compounds, 15% hits | DT40 Tdp1-/- hTDP1 cells, no CPT, ATP luminescence, 48 h; note: potency is the fitted concentration of half-maximal effect; nearly all actives have a fitted effect of over 55% in size
#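 Camptothecin absent (DMSO only). Human TDP1-complemented DT40 knockout cells, 400 cells/well, 37 °C for minimum 48 hr; ATP measured via CellTiter-Glo, 30 min dark incubation, luminescence.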
# IL-1B inflam inh: inhibitors of inflammasome signaling (IL-1 beta secretion). THP-1 LPS/ATP IL-1B secretion, AlphaLISA, 16 h; active compounds read low. activity change, % at 57.5 µM. 360,000 compounds, 4.7% hits; in the data active = activity change below about -50%; inconclusive = mostly about -30% to -49%
#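 THP-1 cells pretreated 1 hr with compounds (up to 57.5 uM final), then stimulated with LPS (250 ng/mL final) plus ATP (1.25 mM final); secreted IL-1B measured by AlphaLISA after 16 hr, decreased signal indicating inhibition.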
# Active calls of the source: *; i = inactive; u = inconclusive; x = not tested or not shown; ! = repeats disagree. Unless noted, calls come from the whole dose curve; as a rule, active = well fitted curve in the direction sought with a large enough effect; inconclusive = small, poorly fitted or top-dose-only effect, or another doubt; inactive = no such curve, though single readings can be large; an effect the other way counts as inactive or inconclusive. Unless noted, % is set by controls: 0 for no effect and ±100 for the full control effect.
SMILES,DT40 TDP1 CPT,HT1080 IDH1KD tx,HT1080-NT tox,DT40 TDP1 no CPT,IL-1B inflam inh
COc1ccccc1C1=NOC(C)(c2sc(-c3ccc(Cl)cc3)nc2C)C1 (configuration not stated),u,5%,10%,u,0
Cc1ccc(OS(=O)(=O)c2ccccc2)c(/C=N/N=C2\NC(=O)C(C)S2)c1 (configuration not stated),u,-24%,-2%,18µM*,-3
O=C(CSc1n[nH]c(=O)[nH]c1=O)Nc1cccc(S(=O)(=O)N2CCOCC2)c1,11%,5%,9%,7%,5
CCO[C@H]1OC(C(=O)NCc2nc3ccccc3[nH]2)=C[C@@H](c2ccc(C(F)(F)F)cc2)[C@@H]1CCCO,u,-22%,-19%,16µM*,u
CC(=O)Oc1cccc(C)c1,13%,x,x,-9%,x
Cc1ccc(-c2cnc3ccccc3n2)cc1C,-1%,-4%,1%,-26%,23
C(=N\Nc1nc2ccccc2[nH]1)/c1c[nH]c2ccccc12,u,u,16µM*,16µM*,-95*
Cc1cccc(C)c1C(O)c1ncc(-c2ccccc2F)[nH]1 (configuration not stated),21µM*,5%,-10%,u,22
COCCn1cc(C(=O)c2ccccc2OCC(=O)Nc2cc(C)on2)cc(C#N)c1=O,-4%,8%,11%,1%,29
CC(=O)OC1CC2C(C)(C)C(=O)CC[C@]2(C)C2CC[C@]3(C)C(=CC(=O)OC3c3ccoc3)[C@]12C (some centres not stated),5%,x,x,-19%,x
COc1cc(C(=O)Nc2c(C(=O)N3CCOCC3)oc3ccccc23)cc(OC)c1OC,-12%,-2%,17%,u,-18
COC(=O)c1c(NC(=O)CCCOc2ccc(C)cc2)sc2c1C(C(=O)OC)CC2 (configuration not stated),15µM*,x,x,13µM*,x
CCc1nc2ccc(C(=O)NCc3cccs3)cn2c1N(CC)CCOC,u,9%,17%,u,-1
O=C1N(Cc2cccnc2)C[C@@H]2C[C@@H](c3ccccc3C#Cc3ccccc3)N3CCC[C@@]123,29µM*,u,0%,16µM*,-11
Cc1cc(C)c2c3c(sc2n1)C(=O)N(c1ccccc1)CC(=O)N3,8%,19%,14%,-15%,3
O=C1NC(=S)SC1=Cc1cc(Br)ccc1O,29µM*,-10%,-14%,-13%,u
CCC(=O)N(C(=O)CC)N1CCN(c2ccncc2S(=O)(=O)N2CCCCC2)CC1,u,-1%,3%,u,9
COc1ccc(C2c3c(ncn(Cc4ccco4)c3=N)Oc3ccc4ccccc4c32)cc1 (configuration not stated),u,u,21µM*,16µM*,-77*
COCCCNC(=O)c1ccc(-c2nc(CS(=O)(=O)c3ccc(C)cc3)c(C)o2)cc1,u,x,x,16µM*,x
Cc1cc(Cl)ccc1OCC(=O)NCCOc1nc(N2CCCCC2)nc(N2CCOCC2)n1,7.3µM*,1%,5%,6.5µM*,1
Cc1ccccc1OCC(O)Cn1c(=N)n(Cc2ccccc2)c2ccccc21 (configuration not stated),4.1µM*,16µM*,15µM*,5.2µM*,-106*
CCc1ccc(CN(C)C(=O)c2cc(COc3cc(C)c(Cl)c(C)c3)on2)nc1,16µM*,u,u,u,0
Cc1nc2cc(OCc3cc(C(=O)NC(C)c4cnn(C)c4)no3)ccc2s1 (configuration not stated),-26%,-8%,0%,u,i
CCC12CN3CC(C)(CN(C1)C3c1c[nH]c3ccccc13)C2=O (configuration not stated),u,x,x,23µM*,x
Cc1cccc(OCC(O)CN2CCc3ccccc3C2)c1 (configuration not stated),u,0%,1%,u,-21
SMILES,DT40 TDP1 CPT,HT1080 IDH1KD tx,HT1080-NT tox,DT40 TDP1 no CPT,IL-1B inflam inh
COc1ccccc1NS(=O)(=O)c1cc(NC(=O)C2CCCC2)ccc1N1CCOCC1,15µM*,-5%,-4%,u,-24
COc1cnn(-c2ccccc2)c(=O)c1SCc1ccc(Cl)cc1Cl,29µM*,-19%,2%,21µM*,-51*
COc1ccc(CNC(=O)c2coc(=O)c3ccccc23)c(OC)c1,-23%,-28%,-23%,u,29
Cc1oc(-c2ccc(C(=O)NC(C)c3ccccc3)cc2)nc1CS(=O)(=O)c1ccccc1 (configuration not stated),-12%,x,x,-11%,x
S=C(Nc1ccccc1)N1CCN(c2ccccc2)CC1,u,11%,5%,u,-8
COc1cc(Br)cc(/C=N/NC(=O)Cc2ccccc2)c1O,0.52µM*,8.2µM*,18µM*,0.46µM*,99
CCN1CCN(Cc2ccc(NC(=O)c3cc(NC(=O)N4CCNC4=O)cc(OC)c3)cc2C(F)(F)F)CC1,16µM*,-23%,-11%,21µM*,50
Cc1ccc(C)c(N2CCN(S(=O)(=O)c3ccc4c(c3)n(C)c(=O)c(=O)n4C)CC2)c1,-8%,x,x,-5%,x
c1ccc(CCc2cc3ccccc3[nH]2)cc1,-3%,12%,u,u,-11
CC(=O)N1CCc2cc(S(=O)(=O)CCC(=O)Nc3c(C)n(C)n(-c4ccccc4)c3=O)ccc21,-2%,10%,4%,-1%,23
CCOC(=O)c1cnc(SC)nc1Oc1cccc(NC(=O)c2ccc(Cl)cc2)c1,u,14%,12%,23µM*,1
Cc1cnc2cc(Cl)ccc2c1SCC(=O)O,-27%,1%,-1%,u,17
C=C(C)CSc1nc2sc3c(c2c(=O)n1-c1ccccc1)CCN(C)C3,u,u,4%,29µM*,-24
NNC(=O)c1cc(-c2ccccc2)sc1N,-2%,13%,-4%,-22%,0
